Shown are actives, neighbours in structure and some others; about 9.2% of the full set was active somewhere.
SMN2 splice enh: increases expression of the SMN2 splice variant; HEK293 SMN2-luciferase splicing reporter, luminescence, 30-36 h; Potency, µM (top dose mostly 46.1 µM), without a hit: at the highest dose activity change, positive = activation, most hits filed as activators; 2.8% of 210,000 active; AID 1458; also: % of control where 0% means no effect; nearly all actives have a fitted effect of over 55% in size
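HEK293 cells carry an SMN2 minigene-luciferase reporter in which exon 7 inclusion puts luciferase in frame. Cells were seeded at 2000 cells/well, attached for 10-12 hours, then exposed to compounds for 30-36 hours at 37C before ONE-Glo luminescence.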
Rab9 prom act: Rab9 promoter activation. Huh7 Rab9 promoter-luciferase reporter, luminescence, 24 h. Potency, µM (series often up to 9.22 µM), without a hit: top-dose activation, negative = inhibition, usual class: activators. 2.8% of 320,000 active. AID 485297; also: % of control where 0% means no effect; nearly all actives have a fitted effect of over 60% in size
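Cell-based reporter: Huh7 stable for Rab9 promoter-driven luciferase, plated in reduced-serum medium with 10% FBS at 1500 cells/well, compound-treated 24 h at 37 °C, luminescence read after 10 min reagent.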
ELG1 genotox: genotoxicity induction in ELG1-luciferase HEK293T cells. AID 504466. HEK293T ELG1-luciferase reporter, luminescence, 16 h. Potency, µM (top dose mostly 46 µM), for inactives: top-dose activity change, positive = activation, actives largely listed as activators. 1.3% of 330,000 active; also: % of control where 0% means no effect; nearly all actives have a fitted effect of over 60% in size
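After overnight (16 hr) compound treatment at 37 °C, ELG1-luciferase HEK293T cells were lysed with ONE-Glo; luminescence quantified 30 min later at room temperature.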
ELG1 repair inh: inhibitors of ELG1-dependent DNA repair in HEK293T cells; HEK293T ELG1-luciferase reporter, luminescence, 16 h; DNA damage induced by 5-fluorouridine; 2.3% of 330,000 active; Potency, µM (series often up to 46.1 µM), for the others: top-dose activity change, negative = inhibition, hits mostly inhibitors; AID 504467; also: % is scaled to controls: 0 for no effect and ±100 for the full control effect; nearly all actives have a fitted effect of over 55% in size
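DMSO vehicle served as the neutral condition. Each well held 2,000 cells given 5-fluorouridine plus compound; after 16 hr at 37 °C/5% CO2, ONE-Glo was added and luciferase measured 30 min later.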
FLuc counter: inhibits or activates purified firefly luciferase, miR-21 counter-screen. P08659. purified FLuc, Km substrates, luminescence inhibition. Potency, µM (series often up to 57.5 µM), for the others: at the highest dose activity change, negative = inhibition, hits mostly inhibitors. 6.9% of 360,000 active;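 also: plate controls were vehicle for no effect and reference inhibitor for full effect; nearly all actives have a fitted effect of over 55% in size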
Target sequence (P08659 whole entry, looked up): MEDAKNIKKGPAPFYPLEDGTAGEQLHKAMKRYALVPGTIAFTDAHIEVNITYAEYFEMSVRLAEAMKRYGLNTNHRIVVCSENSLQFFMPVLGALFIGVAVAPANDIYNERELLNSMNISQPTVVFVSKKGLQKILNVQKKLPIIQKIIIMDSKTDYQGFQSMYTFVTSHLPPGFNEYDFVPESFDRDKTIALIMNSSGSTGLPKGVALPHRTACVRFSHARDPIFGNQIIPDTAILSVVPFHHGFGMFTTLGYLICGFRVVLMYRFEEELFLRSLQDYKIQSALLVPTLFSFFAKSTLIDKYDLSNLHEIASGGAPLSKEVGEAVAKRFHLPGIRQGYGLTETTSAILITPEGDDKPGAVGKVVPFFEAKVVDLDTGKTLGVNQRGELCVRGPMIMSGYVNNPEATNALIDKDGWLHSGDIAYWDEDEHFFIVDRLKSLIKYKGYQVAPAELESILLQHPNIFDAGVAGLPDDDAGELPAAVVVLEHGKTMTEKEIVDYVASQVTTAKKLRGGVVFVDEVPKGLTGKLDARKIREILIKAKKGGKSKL
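Purified P. pyralis luciferase (10nM final) with 10uM D-luciferin and 10uM ATP (Km levels) in 50mM Tris acetate pH 7.5, 10mM Mg acetate, 0.01% Tween-20, 0.05% BSA; qHTS 6-point titration, ~60 µM downward; luminescence read.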
NPC1 prom act: activates the NPC1 promoter; 2.4% of 320,000 active; Potency, µM (titrated, usually from 9.22 µM), for inactives: top-dose activation, actives largely listed as activators; Huh7 NPC1 promoter luciferase reporter, 24 h; AID 485313; also: % of control where 0% means no effect; nearly all actives have a fitted effect of over 60% in size
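Compounds in DMSO were transferred onto Huh7 NPC1-luciferase reporter cells pre-incubated 2 h; after 24 h at 37 °C, Amplite reagent was dispensed and luminescence recorded 10 min later.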
The depositor's hits bear a star; ? = inconclusive; nt = not tested or not shown; [ ] = another dose, or the depositor's remark. Calls follow the shape of the dose curve; as a rule, active = well fitted curve in the direction sought with a large enough effect; inconclusive = small, poorly fitted or top-dose-only effect, or another doubt; inactive = no such curve, though single readings can be large; an effect the other way counts as inactive or inconclusive. Potency is read from the fitted curve at half-maximal effect.

SMILES	SMN2 splice enh	Rab9 prom act	ELG1 genotox	ELG1 repair inh	FLuc counter	NPC1 prom act
O=C(Nc1cccc(F)c1)N1CC[C@@]2(CCCN(C(=O)c3cc(C(F)(F)F)cc(C(F)(F)F)c3)C2)C1	-13%	nt	nt	nt	nt	nt
Cc1ccc(NC(=O)Nc2cccnc2)cc1NC(=O)Nc1cccnc1	nt	0%	-19%	8.2µM*	?	3%
Cc1c(Nc2nc(-c3ccc(Cl)cc3)cs2)c(=O)n(-c2ccccc2)n1C	-19%	0%	-2%	-5%	2%	1%
Cc1cccc(NC(=O)c2cc(-c3cc(Cl)ccc3O)n[nH]2)c1	nt	?	18%	?	?	2.2µM*
Cc1cccn2c(/C=N/OCc3cccc(F)c3)c(-c3ccc(Cl)cc3)nc12	-19%	-3%	-4%	-13%	-2%	-2%
COc1ccc(-c2nc3n(n2)C(c2ccc(OC)cc2)C(C(=O)Nc2cccnc2)=C(C)N3)cc1 (stereo not given)	-9%	nt	nt	nt	-1%	nt
O=C(c1ccc2c(c1)N(Cc1ccc(Cl)cc1)C(=O)c1ccccc1S2(=O)=O)N1CCCCCC1	-14%	nt	nt	nt	6%	nt
Cc1cccc2cc3c(N)c(C(=O)N4CCOCC4)sc3nc12	11µM*	0.56µM*	?	?	3.8µM*	?
COc1ccc(NC(=O)C(CC(=O)O)Cc2ccc(Cl)cc2)cc1 (stereo not given)	nt	6%	-5%	12%	-8%	0%
CC(C)CC(=O)Nc1cc2nn(-c3ccccc3)nc2cc1Cl	?	1.4µM*	4.6µM*	?	1.5µM*	1.8µM*
COC(=O)Nc1nnc(-c2ccco2)s1	nt	15%	5%	?	-15%	4%
COc1ccc(NS(=O)(=O)c2cc(NC(=O)c3ccncc3)ccc2N2CCOCC2)cc1	7.9µM*	0%	3%	-5%	3%	-1%
CCOc1ccc(-c2noc(CCC(=O)NC)n2)cc1OCC	nt	8%	1%	10%	1%	-4%
CCCCCCCCCCCCCCCCOCC(CO)OC (stereo not given)	-17%	nt	nt	nt	nt	nt
CCn1c(SCc2ccccc2Cl)nc2ccccc21	?	20%	14%	?	12µM*	27%
COc1ccc(NC(=O)c2cn(-c3ccccc3)nc2-c2cc3ccccc3o2)cc1	-5%	15%	-7%	?	8.5µM*	10%
O=C(O)c1cc(-c2ccc3c(c2)OCO3)nc2ccccc12	14%	-7%	4%	?	8.5µM*	9%
Cc1nc2ccc(NC(=O)c3ccco3)cc2s1	nt	2.8µM*	?	?	?	?
O=C(Nc1ccccc1C(F)(F)F)N1CCOc2ccc(Cl)cc21	nt	nt	nt	nt	-11%	nt
CCOc1ccc2nc(NC(=O)CCn3cccc3)sc2c1	12%	20%	1%	?	?	15%
CCC(C)(C)c1ccc(OCCCC[n+]2ccc(C)cc2)c(C(C)(C)CC)c1	-75%	-17%	-6%	10µM*	2%	-23%
CS(=O)(=O)Nc1ccc(C(=O)NCCc2ccccc2)cc1	11µM*	2µM*	?	?	?	?
CC(C)(C)c1ccc(Oc2ccc(NC(=O)c3cccs3)cn2)cc1	nt	-24%	-9%	6.5µM*	?	-14%
CC(C)(C)OC(=O)NCCCC[C@H](NC(=O)c1nc[nH]c1C(=O)N1CCc2ccccc2C1)C(=O)OC(C)(C)C	nt	-5%	-9%	8.2µM*	2%	-4%
CC(C)C(c1nnnn1Cc1cccs1)N1CCN(C(=O)c2ccco2)CC1 (stereo not given)	nt	-20%	6%	6.5µM*	0%	-27%
SMILES	SMN2 splice enh	Rab9 prom act	ELG1 genotox	ELG1 repair inh	FLuc counter	NPC1 prom act
CCOC(=O)c1cnn2c(C)cc(-c3ccccc3)nc12	32µM*	3.5µM*	9.2µM*	?	19µM*	?
Cc1nc(NCc2cccnc2)c2c3c(sc2n1)CC(C)CC3 (stereo not given)	-6%	6%	1%	?	24µM*	11%
CN(C)CN1C(=O)S/C(=C2/C(=O)N(CN(C)C)c3ccccc32)C1=O	-2%[9.22 µM]	nt	nt	nt	nt	nt
Oc1cccc(/C=N/Nc2cc(N3CCCC3)nc(N3CCCC3)n2)c1	-18%	0%	-8%	26µM*	13µM*	-1%
Cc1c(C(=O)Nc2ccccc2Cl)oc2ccc(S(=O)(=O)N3CCCCCC3)cc12	nt	nt	nt	nt	-1%	nt
CCOc1ccccc1NC(=O)C1CCN(S(=O)(=O)c2ccc3[nH]c(=O)oc3c2)CC1	nt	nt	nt	nt	-18%	nt
COc1ccc(/C=N/NC(=O)CSc2ccccn2)cc1OC	nt	20%	9%	?	19µM*	13%
CN(Cc1cccs1)C(=O)CCCc1c[nH]c2ccccc12	?	3.2µM*	?	?	27µM*	23%
O=C(Cn1c(=O)oc2ccccc21)Nc1ccc(F)cc1	nt	0%	3%	10%	0%	3%
O=c1cc(-c2ccc([N+](=O)[O-])cc2)nc2cc(-c3ccc(F)cc3)[nH]n12	19%	-3%	-1%	-1%	?	-4%
Cn1c(=O)c2c(ncn2C[C@@H](O)CO)n(C)c1=O	-17%[20.6 µM]	nt	nt	nt	nt	nt
COc1ccc(-n2cnnc2SCC(=O)Nc2cc(C(C)(C)C)nn2-c2ccccc2)cc1	-17%	-3%	-19%	21µM*	3%	1%
O=C(NCc1cccnc1)/C(=C\c1ccc(-c2cccc(Cl)c2)o1)S(=O)(=O)c1ccccc1	-102%	-21%	-19%	16µM*	-13%	-15%
COc1ccc(-c2cc(-c3cc(F)ccc3O)[nH]n2)cc1OC	?	4µM*	?	?	8.5µM*	3.2µM*
O=C(COC(=O)c1ccc[nH]c1=O)c1ccc(Cl)s1	8%	3%	-2%	-7%	15µM*	-4%
COc1cc(/C=C(/C#N)c2nc3ccccc3c(=O)[nH]2)ccc1O	5%	6%	5%	?	8.5µM*	11%
CC(C)(C)c1cc(-c2csc(Nc3ccccc3)[n+]2Cc2ccc(C(=O)O)cc2)cc(C(C)(C)C)c1O	nt	-2%	-18%	16µM*	-1%	-2%
Cc1noc(C)c1CSCC(=O)Nc1nc(-c2ccc(F)c(F)c2)cs1	nt	-5%	-4%	?	-1%	2%
CC(=O)Nc1ccc(S(=O)(=O)N2CCN(C(=O)c3ncoc3-c3ccccc3)CC2)cc1	nt	-1%	-1%	-1%	5%	0%
CCOc1cc(C(=O)N(C)CC(=O)Nc2cccc3ccccc23)ccc1OC	nt	12%	2%	?	-2%	-2%
COCCN1CC(=O)N2C(c3cccc(OC)c3)c3[nH]c4ccccc4c3C[C@H]2C1=O (stereo not given in full)	nt	-1%	-5%	15%	-2%	-1%
COc1ccc(-c2nn(-c3ccccc3)cc2C(=O)Nc2ccccc2OC)cc1	-10%	nt	nt	nt	0%	nt

High-throughput results from PubChem.
